The values that follow come from PubChem BioAssay (NCI).

The panel holds about 83,000 compounds, 20% with a hit somewhere; the sample as a whole holds those more often.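 Interpretation: 100, growth as untreated; towards 0, rising growth inhibition; 0, no net growth; 0 to -100, cell death. Compounds scoring below 10 were considered active.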 Values without a mark were called inactive. Calls of active or inactive are those of the source.

Common to all, as to test: NCI-60 one-dose screen, 48 h (100 = growth as untreated, 0 = no growth, -100 = all killed)
Test [1] has as its system SK-MEL-2 melanoma. As to conditions: 10 µM unless noted.
Test [2] concerns EKVX NSCLC. As to conditions: 10 µM unless noted.
The subject of test [3] is SN12C renal. The following applies: 10 µM unless noted.
In test [4] the test system is UO-31 renal. As to conditions: 10 µM unless noted.
Test [5] concerns TK-10 renal. As to conditions: 10 µM unless noted.
Test [6] relates to ACHN renal. The following applies: 10 µM unless noted.
Test [7] concerns A498 renal. The following applies: 10 µM.
The test system of test [8] is HL-60(TB) leukemia. As to conditions: 10 µM unless noted.
Test [9] deals with CAKI-1 renal. As to conditions: 10 µM unless noted.
In test [10] the test system is CCRF-CEM leukemia. The following applies: 10 µM unless noted.

For the compound `CNC(=O)Oc1ccc(C(C)(C)C)cc1OC(=O)NC`, the growth was 70.7% in [1]; 82.1% in test [2]; 95.2% in test [3]; 94.9% in test [4]; 98.2% in test [5]; 106% in test [6]. The growth was 98.8% in test [7] and 85.8% in test [8].

As for `COC(=O)[C@@H](C)C[C@H](Cc1ccccc1)NC(=O)c1nc([C@@H](C[C@H](C(C)C)N(C)C(=O)[C@@H](NC(=O)[C@H]2C[C@H](O)CCN2C)C(C)C)OC(C)=O)sc1C(C)C`, the growth in test [1] is 12.4%; in [2], 35.2%; in test [3] it was 7.67% (active); in [4], 12.5%; in [5], 27.5%; in [6], 10.8%. Moreover, the figures for the growth in test [9], in [8] and in [10] were 23.8%, -42.3% (active) and 4.78% (active), respectively.

Turning to `CC(=O)OC1CCC2(C)C(CCC3C2CC(=O)C2(C)C3CC(Sc3ccc(N(CCCl)CCCl)cc3)C2C(C)=O)C1` (configuration not stated), the growth in [1] is 93.3%; in test [2] it was 115%; in test [3], 87.3%; in test [4], 77.6%; in [5], 92.6%; in test [6] it was 72.3%. In addition, the growth in [7] is 103%; in test [8], 79.3%.

For `COC(=O)N[C@H]1CCc2c(Br)c(OC)c(OC)c(OC)c2-c2ccc(SC)c(=O)cc21`, the growth in test [1] is 29.4%; in test [2], 46%; in [3] it was 25.1%; in [4], 18.2%; in test [5], 41.6%; in [6], 26.7%. In addition, the figures for the growth in test [9], in test [8] and in test [10] were 13.7%, -43.7% (active) and 3.65% (active), respectively.

For `O=C1CNC(c2ccccc2)c2cc(Cl)ccc2N1` (configuration not stated), the growth in test [1] is 95.5%; in test [2], 104%; in [3], 97.6%; in [4] it was 80.4%; in [5], 93.2%; in test [6], 109%. In addition, the growth in test [7] and in [8] was 97.5% throughout.

With `CC(=O)O[C@H](C[C@H](C(C)C)N(C)C(=O)[C@@H](NC(=O)[C@H]1CCCCN1C)C(C)(C)C)c1nc(C(=O)N[C@@H](Cc2ccccc2)C[C@H](C)C(=O)O)cs1`, the growth in test [1] was 21.8%; in [2], 39.7%; in test [3], 17.9%; in [4], 43%; in [5] it was 52.6%; in test [6] it was 29%. In addition, the growth in test [7] is -6.47% (active); in [8], -26% (active); in [10], 1.05% (active).

With `CCOC(=O)c1c(C)n(Cc2ccccc2)c2cc(CN(C)C)c(O)cc12`, the growth was 92.1% in test [1]; 64.1% in test [2]; 57.8% in test [3]; 43.8% in test [4]; 68.8% in test [5]; 81.5% in test [6]. Moreover, the growth in test [7] was 43.2%; in test [8], 62%; in test [10] it was 41.2%.

For the compound `Cc1cccc(N2CCN(C(C)C#N)CC2)c1` (configuration not stated), the growth in test [1] was 104%; in test [2], 100%; in test [3], 103%; in [4] it was 84%; in test [5], 119%; in [6], 104%. Besides, the growth in test [9] was 95%; in test [8], 94.2%; in test [10] it was 107%.

As to `CS(=O)(=O)CCN1CC2CCCC(C2)C1`, the growth in test [1] was 105%; in test [2], 102%; in [3], 98.2%; in test [4], 96.9%; in [5], 96.4%; in [6] it was 97.7%. For the same compound, the growth in test [9] is 97.1%; in test [8] it was 81.4%; in [10], 97.2%.

For `COc1ccc(/C=C\c2cc(OC)c(OC)c(OC)c2)cc1OCC(=O)Nc1nc2ccc(F)cc2s1`, the growth in test [1] was 68.8%; in test [2], 57.7%; in test [3] it was 42.4%; in test [4], 0.455% (active); in [5] it was 17.5%; in test [6], 25%. For the same compound, the values for the growth in test [7], in test [8] and in [10] were 29.5%, 33.7% and 40.4%, respectively.

Regarding `Nc1c(F)cc(-c2nc3cc(F)ccc3[se]2)cc1Br`, the growth in [1] is 90.5%; in test [2], 32.7%; in test [3], 88.1%; in [4] it was 60.1%; in [5], -4.6% (active); in test [6], 27.5%. Further, the growth is 31.4% in test [7], 95.9% in [8] and 95.5% in [10].

Take `COC(=O)CC12CC(NC(=O)c3csc([C@@H](C[C@H](C(C)C)N(C)C(=O)[C@@H](NC(=O)[C@H]4CCCCN4C)C(C)C)OC(C)=O)n3)(C1)C2`: the growth in test [1] was 51.6%; in test [2], 38.6%; in test [3], 25.4%; in test [4] it was 55.2%; in [5] it was 50.5%; in [6] it was 17.2%. Further, the growth in [7] was 5.32% (active); in test [8], -29.6% (active); in [10], 13.6%.

Consider `C[C@@]12CC=C3c4nc(Nc5cccc(O)c5)sc4CC[C@]3(C)[C@H]1CC[C@]1(C)C(=O)CC[C@@H]21`, for which the growth was 29.1% in test [1]; 71.4% in [2]; 46.5% in [3]; 22.2% in test [4]; 10.2% in test [5]; 5.12% (active) in [6]. Besides, the growth in test [9] is 37.1%; in [10], 13%.

For `COC(=O)[C@@H](C[C@H](Cc1ccccc1)NC(=O)c1csc([C@@H](C[C@H](C(C)C)N(C)C(=O)[C@@H](NC(=O)[C@H]2CCCCN2C)C(C)C)OC(C)=O)n1)NC(=O)OCc1ccccc1`, the growth in test [1] was -10.4% [9.5 µM] (active); in test [2], 51.5% [9.5 µM]; in test [3], 15% [9.5 µM]; in test [4], 27.3% [9.5 µM]; in test [5], 45.2% [9.5 µM]; in [6], 16.4% [9.5 µM]. Further, the results for the growth in [9], in test [8] and in test [10] were 35.1% [9.5 µM], -40.2% [9.5 µM] (active) and 6.42% [9.5 µM] (active), respectively.
